Bioassay records as filed in PubChem BioAssay.
Many of the other results were omitted from the sample, so hits are more common in it than they were.
ALOX12 inhib = blocks human 12-lipoxygenase activity | purified 12-hLO, xylenol orange hydroperoxide absorbance | AID 1452 | 150,000 compounds, 0.12% hits | P18054 | Potency, µM (series often up to 57.1 µM), without a hit: top-dose activity change, negative = inhibition, most hits filed as inhibitors; also: nearly all actives have a fitted effect of over 55% in size
Target sequence (P18054 whole entry, looked up): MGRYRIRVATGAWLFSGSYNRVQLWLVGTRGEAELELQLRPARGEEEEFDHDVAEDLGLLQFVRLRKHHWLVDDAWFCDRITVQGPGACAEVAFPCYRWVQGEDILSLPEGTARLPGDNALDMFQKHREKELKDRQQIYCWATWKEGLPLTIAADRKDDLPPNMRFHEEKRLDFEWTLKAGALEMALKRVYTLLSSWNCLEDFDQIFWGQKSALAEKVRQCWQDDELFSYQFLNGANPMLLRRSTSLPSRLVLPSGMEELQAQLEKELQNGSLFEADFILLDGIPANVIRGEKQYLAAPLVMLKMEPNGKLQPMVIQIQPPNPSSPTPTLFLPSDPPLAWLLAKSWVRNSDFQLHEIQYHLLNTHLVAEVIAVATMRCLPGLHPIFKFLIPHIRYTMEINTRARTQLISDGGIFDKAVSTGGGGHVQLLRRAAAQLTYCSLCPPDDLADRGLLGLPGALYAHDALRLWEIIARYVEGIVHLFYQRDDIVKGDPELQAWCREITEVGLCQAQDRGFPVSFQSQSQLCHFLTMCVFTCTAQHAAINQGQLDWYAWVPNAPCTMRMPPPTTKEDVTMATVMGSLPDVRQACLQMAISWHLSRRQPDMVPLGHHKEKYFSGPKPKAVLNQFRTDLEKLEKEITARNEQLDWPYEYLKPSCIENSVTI
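Xylenol orange chromogenic assay: hydroperoxide from 12hLO oxidises Fe(II), giving red-shifted Fe(III)-XO absorbance. Conditions: 150 nM enzyme, 40 uM arachidonic acid, 25 mM Hepes pH 7.0, 0.01% Triton X-100, 30 min, room temperature.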
ALOX15B inhib = inhibitors of human 15-lipoxygenase 2 (ALOX15B). 110,000 compounds, 0.56% hits. Potency, µM (top dose mostly 57.1 µM), for the others: top-dose activity change, negative = inhibition, most hits filed as inhibitors. O15296. purified 15hLO-2, xylenol orange hydroperoxide absorbance; also: nearly all actives have a fitted effect of over 60% in size
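Screening format was qHTS against 50 nM purified 15hLO-2 in Hepes pH 7.5 with detergent. Activity follows hydroperoxide formation from 45 uM arachidonic acid, measured as 573:405 nm absorbance ratio of the ferric-xylenol orange complex.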
An asterisk follows results filed as active; u = inconclusive; x = not tested or not shown; [ ] = dose if it differs, or a comment. Calls follow the shape of the dose curve; as a rule, active = well fitted curve in the direction sought with a large enough effect; inconclusive = small, poorly fitted or top-dose-only effect, or another doubt; inactive = no such curve, though single readings can be large; an effect the other way counts as inactive or inconclusive. % is scaled to controls: 0 for no effect and ±100 for the full control effect; potency is read from the fitted curve at half-maximal effect.

SMILES | ALOX12 inhib | ALOX15B inhib
C=CCNC(=S)N/N=C/c1ccc(-c2cc(Cl)ccc2Cl)o1 | -7% | u
CCOc1ccccc1NC(=S)NC(=O)CCCOc1ccc(Cl)cc1Cl | u | 16µM*
N#C/C(=C\c1c[nH]c2ccccc12)C(=O)c1ccc(O)c(O)c1 | 4µM* | -29%
CCc1ccccc1N1CSC2=C(C#N)C(c3ccccc3F)CC(=O)N2C1 (stereo not given) | u | 10µM*
CC(C)c1ccc2c(c1)CC[C@H]1[C@@](C)(CN)CCC[C@@]21C | 4%[11.4 µM] | 2%[11.4 µM]
COC(=O)c1ccc(NC(=O)CN2C(=O)CCC2=O)cc1 | -4% | -5%
CCn1c2ccccc2c2cc(NC(=O)c3cc(OC)cc(OC)c3)ccc21 | 0% | x
Cc1ccccc1CN1C2=NCCN2C(=O)C2=C1CCN(Cc1ccccc1)C2 | 6%[11.4 µM] | 2%[11.4 µM]
COc1ccc(N(C(=O)C(C)C)S(=O)(=O)c2ccc(Cl)cc2)cc1 | -13% | 6%
COc1ccc2c3c(cccc13)C(=O)N(O)C2=O | -2% | x
COc1ccc(CCNC(=S)Nc2cccc(C)c2C)cc1 | u | 25µM*
CCOC(=O)/C(C#N)=C/c1ccc(OC(=O)c2ccco2)c(OCC)c1 | -2% | x
CCOC(=O)C1=C(Cc2ccc(Cl)cc2)C(=O)c2ccccc2C1=O | u | 10µM*
O=[N+]([O-])c1ccc(N/N=C/c2ccc[nH]2)cc1 | 6.3µM* | x
N#Cc1cc2c([nH]c1=S)CCCCCC2 | u | 25µM*
CC(=O)Nc1ccc(N2CCN(C(=O)c3cccs3)CC2)cc1 | -4% | -5%
OCc1ccccc1N=c1ssnc1Cl | -11% | u
N=C(N)CCNC(=O)[C@@H]1CCC(N)=N1 | -4%[11.4 µM] | -4%[11.4 µM]
CN(CC(=O)O)Cc1c(O)c(Cl)cc(Cl)c1Cl | -13%[11.4 µM] | -1%[11.4 µM]
CC1=NOC(=O)/C1=C/c1ccc(N(C)C)cc1 | -3% | -12%
CCC(=O)NC(c1cccs1)c1cc([N+](=O)[O-])c2cccnc2c1O (stereo not given) | 2.8µM* | x
Fc1cccc(CSc2ncnc3c2ncn3[C@H]2CCCS2)c1 | -3%[11.4 µM] | -8%[11.4 µM]
CSc1nncc(/C(C)=N\Nc2ccccc2)n1 | -22% | u
O=C(O)Cc1c[nH]c2ccc(F)cc12 | -4%[11.4 µM] | -1%[11.4 µM]
O=C(CSc1nnnn1-c1ccccc1)Nc1nsc(-c2ccc(Cl)cc2)n1 | -3% | 6%[2.29 µM]
SMILES | ALOX12 inhib | ALOX15B inhib
COc1ccc(C2CC(=O)N3CN(c4ccccc4F)CSC3=C2C#N)cc1OC (stereo not given) | -19% | u
COc1ccc(NC2CC(=O)N(C(C)C)C2=O)cc1 (stereo not given) | -16% | -4%
CC(=O)N1CCN(c2ccc(NCc3ccc(C)s3)cc2)CC1 | 11µM* | 13µM*
CC(C)(C)NC(=S)Nc1ccc(Nc2ccccc2)cc1 | u | 16µM*
O=S(=O)(O)c1ccc2c(N=Nc3cccc4ccccc34)c(O)c(S(=O)(=O)O)cc2c1 | 1%[11.4 µM] | 3%[11.4 µM]
CCOc1cccc2oc(-c3ccccc3Cl)cc(=O)c12 | -13%[0.00818 µM] | -11%[0.0915 µM]
CCOC(=O)C1=C(C)NC(C)=C(C(=O)OC)[C@@H]1c1cccc(Cl)c1Cl | -10%[25.6 µM] | 5%[25.6 µM]
Cc1ccc(-c2c(C#N)c(N)nc3c2CCCCC3)cc1 | 5% | 2%
Nc1nc(SC/C=C\c2ccccc2)c2[nH]cnc2n1 | 1%[11.4 µM] | -3%[11.4 µM]
CC1(C)O[C@@H]2O[C@H]([C@@H]3COC(C)(C)O3)[C@H](N)[C@H]2O1 | 4%[11.4 µM] | -5%[11.4 µM]
CC12CC3CC(C)(C1)CC(C(=O)NC(=S)N1CCCCC1)(C3)C2 | 16µM* | u
C/C=C(/CC[C@@H](C)[C@H]1CCC2C3=CC[C@H]4[C@H](C)[C@@H](O)CC[C@]4(C)C3CC[C@@]21C)C(C)C (stereo not given in full) | -4%[0.00818 µM] | -12%[0.0915 µM]
O=C(OCC(=O)N1CCN(C(=O)c2ccco2)CC1)c1cc(-c2ccco2)nc2ccccc12 | -19% | 13µM*
CC[C@H](C)[C@@H]1O[C@]2(CC[C@@H]1C)C[C@H]1C[C@H](CC=C(C)[C@@H](O[C@H]3C[C@H](OC)[C@H](O[C@H]4C[C@H](OC)[C@H](O)[C@H](C)O4)[C@H](C)O3)[C@@H](C)C=CC=C3CO[C@@H]4[C@@H](O)C(C)=C[C@H](C(=O)O1)[C@@]34O)O2 | -2% | -8%
CC(=O)[C@H]1CC[C@@H]2[C@]1(C)CC=C1[C@]23C=C[C@]2(C[C@H](O)CC[C@@]12C)[C@H](C(=O)O)[C@@H]3C(=O)O | 5%[11.4 µM] | -8%[11.4 µM]
CC(C)N(CCNC(=O)c1ccc(Cc2nc3ccccc3[nH]2)cc1)C(C)C | -2% | x
NC(=O)C1=CN([C@@H]2O[C@@H](COP(=O)(O)OP(=O)(O)OC[C@@H]3O[C@H](n4cnc5c(N)ncnc54)[C@@H](OP(=O)(O)O)[C@@H]3O)[C@H](O)[C@@H]2O)C=CC1 | u | 15%
c1ccc2c(c1)Sc1ccccc1-n1cnnc1-2 | -1% | x
C[C@@]12CCC(=O)C=C1CC[C@H]1[C@H]3CC[C@](O)(C(=O)CO)[C@]3(C)CC(=O)[C@@H]12 | -1%[25.6 µM] | 8%[25.6 µM]
O=C(O)c1ccc(CNCc2ccccc2)cc1 | -1%[11.4 µM] | -4%[11.4 µM]
O=C(O)c1ccc(F)c(S(=O)(=O)Nc2cccc(F)c2)c1 | -3% | x
CC(Oc1ccc(Cl)cc1Cl)C(=O)Nc1ccncc1 (stereo not given) | -17% | 8%
COc1ccccc1/C=C\C=N\n1c(C2CCCCC2)n[nH]c1=S | -9% | 13µM*
CCOC(=O)CN1C(=O)N[C@@H](c2cccc(C(F)(F)F)c2)[C@H](C(=O)OC)[C@H]1C | 1%[11.4 µM] | x
O=C1CC(c2nc3ccccc3[nH]2)CN1c1ccccc1 (stereo not given) | 6% | 0%
SMILES | ALOX12 inhib | ALOX15B inhib
O=C1NN(c2ccc(Cl)c(Cl)c2)C(=O)/C1=C/c1cccc(OC(=O)c2cccs2)c1 | u | 10µM*
N=C1Sc2ccccc2C2=NCCCN12 | u | 13µM*
O=C(CN1C(=O)CCC1=O)Nc1ccc(Br)cc1 | 5.6µM* | 7%
Cc1cc(C)n2c(=S)[nH]nc2n1 | u | 6.3µM*
O=S(=O)(c1ccc2oc3ccccc3c2c1)N1CCOCC1 | 7% | 2%
CCC1=NNc2cccc3c(OC)ccc1c23 | -5% | 5µM*
CCc1nnc(NS(=O)(=O)c2ccc(NC(=S)NC(=O)/C=C/c3ccc(OC)cc3)cc2)s1 | -2% | x
O=C(NCCN1CCCC1)c1ccc(-n2c(=O)c(=O)[nH]c3ccccc32)cc1 | -3% | x
COc1cccc(C(=O)Nc2ccc(C)cc2)c1 | 2% | -1%
Nc1nc2c(s1)CCc1c-2cnn1-c1ccccc1 | u | 1µM*
CC(Oc1ccc(Cl)cc1Cl)C(=O)NC1=NN(c2ccccc2)C(=O)C1 (stereo not given) | 8.9µM* | 7.9µM*
CC(C)=C[C@H]1[C@@H](C(=O)Oc2ccccc2C(C)C)C1(C)C | -2%[11.4 µM] | 2%[11.4 µM]
CCCCc1ccc(C2C(C#N)=C(N)SC(N)=C2C#N)s1 | u | 13µM*
CCOC(=O)Cc1csc(-n2sc3ccccc3c2=O)n1 | 4.5µM* | 1.3µM*
O=C1S/C(=C\c2ccc(N3CCOCC3)o2)C(=O)N1Cc1c(F)cccc1Cl | -20% | 6.3µM*
N=c1ccn2c(n1)O[C@H]1[C@@H](OP(=O)(O)O)[C@H](CO)O[C@H]12 | 5%[11.4 µM] | -8%[11.4 µM]
Nc1c(C(=O)Nc2nc3ccccc3s2)sc2nc(-c3cccs3)ccc12 | -9% | 13µM*
